Most compounds without a hit are left out; they make up all but 2.4% or so of the library.
D2 PAM-1: positive allosteric modulators of human D2 dopamine receptor; P14416; HEK293 T-REx D2, calcium flux, EC20 dopamine potentiation; potentiation, % at 10 µM; 0.34% of 340,000 active;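 active = potentiation over 3 SD above the plate norm, cut at about 30% in these data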; note: 0% is about no effect
Target sequence (P14416 whole entry, looked up): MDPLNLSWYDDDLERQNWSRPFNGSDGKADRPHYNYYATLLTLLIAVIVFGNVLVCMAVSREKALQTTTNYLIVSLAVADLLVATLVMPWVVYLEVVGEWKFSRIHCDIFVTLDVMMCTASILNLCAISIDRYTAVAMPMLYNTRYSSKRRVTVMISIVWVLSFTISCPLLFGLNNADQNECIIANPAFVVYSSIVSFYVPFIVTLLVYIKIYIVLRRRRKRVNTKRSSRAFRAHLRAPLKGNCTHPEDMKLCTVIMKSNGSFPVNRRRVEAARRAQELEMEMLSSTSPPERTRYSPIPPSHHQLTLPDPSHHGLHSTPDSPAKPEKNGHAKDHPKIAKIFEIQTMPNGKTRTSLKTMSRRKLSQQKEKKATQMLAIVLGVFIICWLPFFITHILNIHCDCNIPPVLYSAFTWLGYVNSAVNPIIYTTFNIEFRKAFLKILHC
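Potentiation of an EC20 dopamine calcium response is measured in a force-coupled, tetracycline-inducible Hek293 Trex D2 line. Compound-only kinetic reads over 180 s flag agonists before dopamine addition.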
D2 PAM-2: human D2 receptor positive allosteric modulation; P14416; DiscoveRx D2 beta-arrestin cells, luminescence, 90 min; 100% = 57 uM dopamine signal; 0.23% of 360,000 active; potentiation, % (no concentration beside the values); AID 624464; in the data active = potentiation above about 50%; inconclusive = mostly about 30% to 49%
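D2 cells co-treated with compound plus 50 nM dopamine (EC20) for 90 min at 37 deg C to detect potentiation. Beta-arrestin recruitment was read as enzyme-fragment luminescence after 1 h at ambient temperature. Full response was set by 57 uM dopamine.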
D2 ag-1: agonists of human D2 dopamine receptor (beta-arrestin); P14416; DiscoveRx PathHunter D2 beta-arrestin, luminescence, 90 min; 100% = 57 uM dopamine signal; activation, % (no concentration beside the values); 0.084% of 360,000 active; AID 624465; in the data active = activation above about 40%; inconclusive = between about 15% and that limit
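DiscoveRx PathHunter D2 beta-arrestin cells (2,100/well) attached overnight, then compound-stimulated 90 min at 37 C in HBSS/10 mM HEPES/0.1% Tween-20 buffer; beta-galactosidase complementation read by luminescence after 1 h at ambient temperature. Dopamine 57 uM final (EC100) as control.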
D2 ag-2: D2 dopamine receptor (human) agonism. 0.53% of 340,000 active. AID 485358. P14416. HEK293 T-REx D2 cells, calcium flux agonist mode. activation, % at 2 µM;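 active = activation over 3 SD above normal in the single-dose calcium agonist read, cut at about 30% in these data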; note: 0% is about no effect
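Agonism scored from kinetic calcium signal (1 read/sec, 180 s) following compound pin transfer, after a 10 s baseline. Cells: HEK293 Trex line expressing inducible D2 receptor coupled to calcium, dye-loaded after overnight culture at 30 C.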
D2 antag: antagonizes the human D2 dopamine receptor. P14416. HEK293 TREx D2 cells, calcium flux, dopamine EC80. 2% of 340,000 active. AID 485344. inhibition, % at 10 µM; in the data active = inhibition above about 30%; inactive = below that, where a call was filed; note: 0% is about no effect
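HEK293 T-REx D2 cells, tet-induced, calcium dye no-wash. Cpd pintool add, 180 s kinetic, then EC80 DA, 180 s kinetic. Ca flux read.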
The depositor's hits bear a star; ? = inconclusive; · = not tested or not shown.

SMILES | D2 PAM-1 | D2 PAM-2 | D2 ag-1 | D2 ag-2 | D2 antag
CCC(NC(=O)c1ccc([N+](=O)[O-])cc1[N+](=O)[O-])c1ccccc1 (stereo not given) | 7 | 74* | 11 | 1 | -2
CC(C)C(=O)Nc1sc2c(c1C(N)=O)CCN(Cc1ccccc1)C2 | -18 | -12 | -7 | 3 | 26
CCN(CC)c1ccc2cc(-c3nc(-c4cccs4)no3)c(=O)oc2c1 | -12 | · | · | · | ·
COc1ccc(-c2nc(CNC(=O)NC3CCCCC3)c(C)o2)cc1 | 9 | · | · | 0 | ·
CCOc1ccc(CNC(=O)c2cc3c(=O)oc4ccc(C)cc4c3s2)cc1 | -4 | · | · | -2 | ·
O=C(COC(=O)CC1SC(N2CCCC2)=NC1=O)Nc1ccc(Br)cc1 (stereo not given) | 6 | -13 | -4 | -1 | 31*
c1nc(N2CCCC2)c2[nH]cnc2n1 | -1 | -7 | -3 | -1 | -10
COc1ccc(-c2nc3n(c(=O)c2C#N)CCS3)cc1 | · | 2 | 3 | · | ·
C/C=C/c1ccc(OCCCCN2CC(C)CC(C)C2)c(OC)c1 (stereo not given) | -25 | -16 | -4 | 0 | 38*
Cc1ccc[n+](C(C)C(=O)Nc2ccc([N+](=O)[O-])cc2C)c1 (stereo not given) | -2 | -9 | -3 | -3 | 21
OCCNCc1c(OCc2ccc(Cl)cc2)ccc2ccccc12 | -4 | -25 | -7 | -1 | 1
O=C(NCC(c1cccnc1)N1CCc2ccccc2C1)C(=O)Nc1ccccc1F (stereo not given) | 7 | · | · | 0 | ·
CCN(c1ccccc1C)S(=O)(=O)c1cc2c3c(c1)CCC(=O)N3CCC2 | 41* | -4 | -4 | -1 | 21
COC(=O)c1ccc(NC(C)C(=O)OC)c([N+](=O)[O-])c1 (stereo not given) | -10 | 3 | 1 | -1 | 43*
COc1ccc(COCC(O)CN2CCCCC2)cc1OC (stereo not given) | 1 | -7 | -2 | -2 | -15
CC(C)c1ccc(-c2nc(N3CCCC3)nc3n[nH]c(N)c23)cc1 | 44* | -6 | -1 | 0 | 2
Cc1ccc(S(=O)(=O)N(Cc2ccc(F)cc2)Cc2ccco2)cc1 | -17 | -3 | 3 | 0 | -18
CCCCN(C)C(=O)c1ccc2c(=O)n3nc(Nc4cc(C)ccc4C)sc3nc2c1 | 9 | · | · | -1 | ·
COCC(=O)Nc1cc(C(=O)Nc2ccccc2C)ccc1Cl | 0 | -6 | -1 | 0 | 32*
Cc1cccc(-c2nc(SCC(=O)N3CCc4ccccc43)c3c(=O)n(C)c(=O)n(C)c3n2)c1 | 6 | · | · | 1 | ·
N/C(Cc1ccc([N+](=O)[O-])cc1)=N\OC(=O)c1ccc(Br)o1 | -5 | 132* | ? | -1 | -2
COc1cccc(CC2(CO)CCCN(Cc3ccc(CN4CCCCC4)s3)C2)c1 (stereo not given) | -18 | -19 | -5 | -1 | 40*
CCOc1cc(C(=O)NN2CCOCC2)cc(OCC)c1OCC | 1 | 0 | -2 | 0 | 36*
CCOC(=O)C1CCN(CC(O)COc2ccc(S(=O)(=O)N3CCCC3)cc2[N+](=O)[O-])CC1 (stereo not given) | -23 | -34 | -2 | 36* | 12
O=C(Nc1ccc(S(=O)(=O)N2CCCC2)cc1)c1ccc(CN2CCc3ccccc3C2)cc1 | -16 | -36 | 1 | 3 | 64*
SMILES | D2 PAM-1 | D2 PAM-2 | D2 ag-1 | D2 ag-2 | D2 antag
Cc1ccc(OC(C)C(=O)N2CCN(CCc3ccccn3)CC2)cc1C (stereo not given) | -10 | · | · | · | ·
COc1cccc(C2CNC3(CCCC(C)C3)c3[nH]c4ccccc4c32)c1OC (stereo not given) | -25 | -17 | -6 | 2 | -8
NC(=O)C1(N2CCCCC2)CCN(Cc2ccc(Br)cc2)CC1 | -25 | -18 | -2 | 0 | 37*
Cc1ccc(C)c(CN2CCCNC2=O)c1 | 7 | -8 | -3 | 2 | 31*
NC(=O)C1CC(=O)N(c2ccc(OCc3ccc([N+](=O)[O-])cc3)cc2)C1 (stereo not given) | 4 | 1 | 9 | 0 | -12
Cc1cc(O)ccc1-c1cc(C(=O)NCc2ccc(F)cc2)[nH]n1 | · | -14 | 1 | · | ·
COc1ccc(-c2cc3nc(C)cc(N4CC(C)CC(C)C4)n3n2)cc1 (stereo not given) | 40* | -2 | -1 | 0 | -16
O=C1CC(c2ccccc2)CC(=NCCO)/C1=C(\O)CCCN1C(=O)c2ccccc2C1=O (stereo not given) | 51* | 0 | 1 | 0 | 2
Cc1occc1C(=O)NNC(=O)c1ccccc1C(=O)O | -11 | -1 | -1 | -1 | 31*
